Source: PubChem
Pf growth 48h: inhibits P. falciparum growth in the first generation, 48 h; Potency, µM (highest dose often 28.7 µM), inactives show at the highest dose activity change, negative = inhibition, usual class: inhibitors; P. falciparum luciferase growth in erythrocytes, 48 h; 310,000 tested, 5.9% active; AID 504832; further: potency means the concentration at half of the fitted maximal effect; on the % scale 0 is the no-effect control and ±100 the full control effect
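Luminescence readout; reporter = integrated firefly luciferase in P. falciparum. RBC culture at 2% hematocrit, 0.1% parasitemia final, 37 C/5% CO2; decreased signal taken as growth inhibition.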
AMA1-RON2 inh: AMA1-RON2 (P. falciparum) interaction inhibition; 360,000 tested, 0.2% active; AlphaScreen AMA1-biotinylated RON2 peptide binding; Potency, µM (titrated, usually from 58.2 µM), for the others: at the highest dose activity change, negative = inhibition, actives largely listed as inhibitors;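 further: potency means the concentration at half of the fitted maximal effect; 0% = vehicle wells and -100% = peptide control; nearly all actives have a fitted effect of over 45% in size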
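AMA1 (3D7) with his tag at 25 nM final met compounds first, then biotinylated RON2 peptide at 25 nM; detection used donor plus acceptor beads, 10 µg/mL apiece, read by AlphaScreen after 30 min at room temperature.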
Shiga toxin inh: blocks Shiga toxin action in Vero cells; inhibition, % at 38.7 µM; 290,000 tested, 9.2% active; Vero cells, Shiga toxin protein synthesis inhibition reporter; in the data active means inhibition mostly above about 28%, no sharp cut-off; inactive means mostly below about 43%; further: 0% is about no effect
SARS PLP yeast: inhibitors of SARS-CoV papain-like protease in yeast. S. cerevisiae expressing SARS-CoV PLpro, growth rescue. Potency, µM (doses to about 32.9 µM), for inactives: at the top dose activity, positive = growth rescue, actives largely listed as activators. 330,000 tested, 0.19% active. AID 485353; calls by dose curve; further: potency means the concentration at half of the fitted maximal effect; 0% is about no effect; nearly all actives have a fitted effect of over 55% in size
Cycloheximide cs: counter-screen hit for Shiga toxin inhibitors, cycloheximide. cell reporter, cycloheximide protein synthesis inhibition counterscreen. max response, %. 300,000 tested, 12% active. AID 2314; in the data active means max response mostly above about 13%, no sharp cut-off; inactive means mostly below about 14%; further: read at 38.3 µM for the half of the compounds with a filed dose; 0% is about no effect
Pf growth 96h: inhibits malaria parasite growth, 96 h | Potency, µM (doses to about 28.7 µM), for the others: top-dose activity change, negative = inhibition, hits mostly inhibitors | 320,000 tested, 6.9% active | P. falciparum luciferase reporter growth, 96 h | AID 504834; further: potency means the concentration at half of the fitted maximal effect; on the % scale 0 is the no-effect control and ±100 the full control effect
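Cell-based qHTS: luciferase-tagged P. falciparum in erythrocytes (2% hematocrit, 0.05% parasitemia final) incubated with compounds for 96 hours, 37 C, 5% CO2; luciferase detection reagent then added and luminescence measured.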
The depositor's hits bear a star; ? = inconclusive; . = not tested or not shown; + = active, no number; ! = a repeat was not active; [ ] = another dose, or the depositor's remark. Only some compounds are listed: those with a hit (about 19% of all), similar ones and a draw of the others. Unless noted, the call rests on the fitted dose curve; in most records, active means well fitted curve in the direction sought with a large enough effect; inconclusive means small, poorly fitted or top-dose-only effect, or another doubt; inactive means no such curve, though single readings can be large; an effect the other way counts as inactive or inconclusive.

SMILES | Pf growth 48h | AMA1-RON2 inh | Shiga toxin inh | SARS PLP yeast | Cycloheximide cs | Pf growth 96h
CC(=O)c1ccc(NC(=O)CN2C(=O)NC(C)(c3ccc4c(c3)OCCO4)C2=O)cc1 (stereo not drawn) | 1% | -5% | . | 2% | . | -12%
CCc1ccccc1NC(=O)CN(C)C(=O)CSc1nn(-c2ccc(F)cc2)c(=S)s1 | -10% | 13% | -7 | 8% | -3 | ?
COc1cc([N+](=O)[O-])c(C)cc1NC(=O)c1ccc(OC)c(OC)c1 | . | 0% | . | . | . | .
CN1CCN(S(=O)(=O)c2cccc(C(=O)Nc3nc(-c4ccccc4)cs3)c2)CC1 | . | -21% | 30* | 8% | 24* | -71%
Cc1ccc(C)c(S(=O)(=O)N2CCN(Cc3ccc(O)c4ncccc34)CC2)c1 | -12% | 30% | -6 | ? | -3 | 4.1µM*
CC(C)CC(=O)Nc1ccc2ccccc2c1 | 22% | -16% | 92*! | -4% | -2 | 30%
Cc1ccccc1NC(=O)c1sc(NC(=O)C2CC2)nc1C | ? | 4% | 21 | 4% | 11* | -25%
C=C[C@]1(C)C[C@@H](OC(=O)CSCCN(CC)CC)[C@]2(C)C(C)CC[C@]3(CCC(=O)[C@H]32)[C@@H](C)[C@@H]1O (stereo partly drawn) | 13µM* | -5% | . | . | . | 2.1µM*
Cc1ccc(C)c2sc(NC(=O)C3CC3)nc12 | 7% | -8% | -3 | -4% | 1 | 58%
CCOC(=O)c1c(NC(=O)c2ccccc2)sc2c(O)c(CN(CC)CC)ccc12 | 1.9µM* | 0% | -6 | 0% | -4 | -4%
CCOC(=O)N1CCN(C(=O)CSCC(=O)Nc2nc(-c3ccc(-c4ccccc4)cc3)cs2)CC1 | ? | -3% | + | -4% | 32* | 10µM*
COc1ccc(N2CC(C(=O)Nc3nnc(SCC(=O)Nc4ccc(NC(C)=O)cc4)s3)CC2=O)cc1 (stereo not drawn) | . | 11% | . | . | . | .
COCC(C)n1c(SCC(=O)N2CCc3ccccc3C2)nc2ccccc2c1=O (stereo not drawn) | ? | -16% | -12 | -15% | -1 | 7.4µM*
CN(C)CCCN1c2ccccc2Sc2ccc(Cl)cc21 | 10µM* | ? | -15 | 5% | -4 | ?
O=C(CNC(=O)c1cccs1)N/N=C/c1ccc(O)cc1O | -10% | 81% | 1 | 3% | -2 | ?
O=C(NC(=S)N1CCN(C/C=C/c2ccccc2)CC1)c1ccc(Cl)nc1 | ? | 95% | -10 | 3% | -1 | ?
COC(=O)CSc1nc(-c2ccccc2)nc2ccccc12 | 16% | -7% | -11 | -6% | -2 | 0%
Cc1ccc(C)c(NC(=O)c2c(Cl)nc3ccccn23)c1 | 0% | 6% | -4 | -1% | -1 | -8%
Cc1cccc(-c2nnc(-c3cccc(NC(=O)Cc4cccs4)c3)o2)c1 | ? | 5% | 13 | -4% | 20* | 10µM*
S=C(Nc1ccccc1)Nc1nc2ccccc2n1CCOc1ccc(Br)cc1 | 3.3µM* | -16% | 44* | ? | 34* | 4%
CCn1cc(/C=C(\NC(=O)c2ccccc2F)C(=O)N2CCN(C)CC2)c2ccccc21 | . | -7% | . | . | . | .
O=C(CN(Cc1ccccc1F)C(=O)Cn1nnc(-c2cccs2)n1)NC1CCCCC1 | -10% | 0% | 13 | 8% | -1 | -9%
O=C(NC(O)C(=O)c1ccc(F)cc1)c1ccc(F)cc1 (stereo not drawn) | 21% | 1% | -2 | -3% | -3 | ?
Cc1csc(SCC(=O)Nc2cc(C(C)(C)C)nn2-c2ccccc2)n1 | 7.4µM* | -7% | -6 | -2% | -3 | ?
Cc1ccc(C)c(OCC(O)CN2CCC(Cc3ccccc3)CC2)c1 (stereo not drawn) | 7.4µM* | -7% | -2 | -1% | -4 | ?
SMILES | Pf growth 48h | AMA1-RON2 inh | Shiga toxin inh | SARS PLP yeast | Cycloheximide cs | Pf growth 96h
Clc1ccccc1NCSC1=NCCS1 | . | 16% | . | . | . | .
COc1ccc(Cl)c2c1[nH]c1nc(SCc3ccccn3)nnc12 | 205% | 1% | 89* | -2% | 41* | -13%
S=P(c1ccc(N2CCOCC2)cc1N1CCOCC1)(N1CCOCC1)N1CCOCC1 | -7% | -2% | -3 | 7% | 1 | 19%
CC(=O)c1cc2c(cc1NC(=O)CN(C)S(=O)(=O)c1cccs1)OCO2 | . | 13% | . | 4% | . | .
O=C1CCCc2c1ccc1ccccc21 | . | 18% | . | . | . | .
CC(=O)c1cccc(N(CC(=O)NC2CCCCC2)C(=O)Cn2nnc(-c3ccccc3)n2)c1 | -29% | -17% | -5 | 3% | -4 | 35%
CN1CCC(=O)N([C@H](CSc2ccc(Br)cc2)c2ccccc2)CC1 | 35% | 7% | 64* | -5% | 25* | 39%
CNC(=O)c1cnn(-c2nc(-c3ccc(OC)cc3)cs2)c1C(F)(F)F | -20%[0.00184 µM] | 0% | -6 | -3% | 7 | 9%
CCN1CCN(C(=O)c2c(-c3c(Cl)cccc3Cl)noc2C)CC1 | -15% | 1% | 17 | 1% | -1 | 1%
Cc1ccc(NC(=S)N2CCN(c3ncccn3)CC2)c(C)c1 | 26% | 7% | -2 | -10% | -1 | 8%
O=C(Cn1cccc1C(=O)c1ccccc1)NCc1cccc(Cl)c1 | 44% | -2% | 53* | 0% | 32* | 13µM*
CCOc1ccc(C(=O)Nc2ccc(S(=O)(=O)N3C[C@@H]4C[C@@H](C3)c3cccc(=O)n3C4)cc2)cc1 | ? | ? | . | -2% | . | 2.9µM*
COc1ccc(S(=O)(=O)N(CCc2ccccc2)CC(N)=O)cc1 | 33% | -18% | -13 | 0% | 1 | ?
c1ccc(-c2ccc(-c3cnc4n3CCCCC4)cc2)cc1 | ? | ? | 58 | 11% | 22* | .
COc1ccc(-c2cc(C(=O)O)nc3ccc4ccccc4c23)cc1OC | 123% | -8% | 41* | -3% | 18* | ?
Cc1ccccc1OCC(=O)Nc1ccncc1 | -2% | 10% | 40 | ? | 2 | -43%
COCc1ccc(C(=O)NC2CCCc3c2cnn3-c2ccc(C)c(C)c2)o1 (stereo not drawn) | -10% | -1% | 93 | -8% | 26* | ?
COc1cccc(CC2(CO)CCCN(Cc3cc(F)ccc3-n3cccn3)C2)c1 (stereo not drawn) | 13µM* | -15% | -15 | -2% | -4 | 36%
Cc1ccc(CN(C(=O)Cn2nnc3ccccc32)C(C(=O)NCc2ccco2)c2cccs2)cc1 (stereo not drawn) | ? | -16% | 57* | -5% | 19* | 5%
COCCNC(=O)Nc1ccc2nc(C)sc2c1 | 19% | -6% | 64 | -10% | 13 | 23%
N/C(Cc1ccc([N+](=O)[O-])cc1)=N\OC(=O)COc1ccccc1Cl | 12% | -22% | 14 | -17% | 2 | -63%
CCN1CCN(c2ccc(S(=O)(=O)N3CCCCC3)cc2NC(=O)/C=C/c2ccc(OC(F)F)cc2)CC1 | 9.3µM* | -24% | . | 0% | . | 4.1µM*
